INHIBITION data for 105 compounds are collected here from ChEMBL document CHEMBL4513216, “Probing the Open Global Health Chemical Diversity Library for Multistage-Active Starting Points for Next-Generation Antimalarials” (ACS Infect Dis, 2020).

The campaign covered roughly 69,000 compounds. About 8,600 (12%) showed an effect of 50% or more. The sample holds strong results, similar compounds and a random draw of the others, so the mix is not that of the screen.

This assay deals with Plasmodium berghei. In words: Screen against P. berghei liver stage (PbLuc), transformed with Luciferase, at 10uM. It counts as functional, HepG2. Conditions: tested at 10 uM.
As to `CC1COCCN1Cc1nc(-c2cccs2)no1` (stereo not given), the INHIBITION worked out at 22.9%.

Take `CN(C(=O)Cn1nc(-c2ccccc2Cl)ccc1=O)C1CCS(=O)(=O)C1` (stereo not given): the INHIBITION worked out at 48.1%. Next, `c1ccc(-c2nnc(CNC3CCCN(c4cccnn4)C3)o2)cc1` (stereo not given): -43.25%; `COc1ccc(C(=O)CCc2nc(C3CC3)no2)cc1F`: -19.1%; `CCc1nc2c(NCC3COc4cc(OC)ccc4C3)ncnc2o1` (stereo not given): 67.7%. For `Cc1cncc(C(=O)N2C[C@@H]3CN(S(C)(=O)=O)CCO[C@@H]3C2)c1`, the INHIBITION is listed as -7.24%. The figure for `Cc1nn(CN(CC2CCOC2)C2CC2)c(=O)c2ccccc12` (stereo not given) is 8.86%; for `CNC(=O)CN1CCCC12CCN(C(=O)c1ccccc1F)CC2` it is -35.6%. The figure for `CC(NC(=O)C1CCN(C(C)C)CC1)c1nncn1C1CCCC1` (stereo not given) is 17.8%. For `Cc1nn2cc(CNc3nccc(CCC(F)(F)F)n3)nc2s1`, the INHIBITION is given as -4.91%. On to `CCCc1n[nH]c(C2CN(Cc3nnc(C4CC4)n3C)CCO2)n1` (stereo not given), for which the INHIBITION was 50.1%. The figure for `COc1ccccc1OC1(C(=O)O)CCN(c2ncccc2F)CC1` is 30.8%; for `Cc1cnn(C2CCCN(C(=O)c3cc(Cl)c4c(c3)OCO4)C2)c1` (stereo not given) it is 37.9%; for `Cc1ccc(CNC(=O)NC(C)CCS(C)(=O)=O)cc1F` (stereo not given) it is -1.15%.

As to `Cc1cc(C(F)(F)F)c2c(C3CCN(S(=O)(=O)N(C)C)CC3)noc2n1`, the INHIBITION is on record as 60.8%. As for `CCc1nn(C)c(Cl)c1CN1CCC2(C1)CN(C)C(=O)O2` (stereo not given), the INHIBITION amounted to -73.7%.

Take `CN(C)c1cc(C(=O)N2CCCCC2CNS(C)(=O)=O)ccn1` (stereo not given): the INHIBITION stood at -8.11%. Take `NC(=O)C1CCN(C(=O)c2cccn2Cc2cccs2)C1` (stereo not given): the INHIBITION was 11.6%.

Regarding `CC(=O)N1CCCN(C(=O)NCCCn2cncn2)CC1`, the INHIBITION came out at -10.895%.

Take `Cc1cc(C)c2nc(CN3CCC(CN)CC3)cc(O)c2c1`: the INHIBITION is listed as 34.9%.

Turning to `CC(CNC(=O)CCCc1ccccn1)c1ccsc1` (stereo not given), the INHIBITION is given as 60.2%. As for `O=C1CCC2(CCC(NC(=O)NCc3ccccc3)CC2)N1` (stereo not given), the INHIBITION was -46.7%. Next, `Fc1cc(Cl)cnc1N1CCCC(c2nccn2Cc2ccncc2)C1` (stereo not given): 31.4%; `COc1cccc(-c2n[nH]cc2CNC2CCC(O)CC2)c1` (stereo not given): 19.4%; `N#Cc1ccc(OCCN2CCNC(=O)C2c2cccs2)cc1` (stereo not given): 3.04%. Turning to `Cc1nc(CN2CCN3C[C@H](Oc4cncnc4)C[C@H]3C2)cs1`, the INHIBITION is listed as 88.3%. Turning to `CNC(=O)[C@@]12CCO[C@@H]1CCN(S(=O)(=O)c1cccnc1)C2`, the INHIBITION is reported as 23.9%.

Consider `c1cn2c(n1)CN(C1CCOCC1)CC(CN1CCCC1)C2` (stereo not given), for which the INHIBITION stood at 29%. On to `Cc1cccc(CN(C(=O)CS(C)(=O)=O)C(C)C)c1`, for which the INHIBITION stood at -12.9%. With `CC(C)N1CCCC(C(=O)N(C)CCCc2cnn(C)c2)C1` (stereo not given), the INHIBITION amounted to 51%. As to `CCOc1ccccc1C(N)CC(C)C` (stereo not given), the INHIBITION worked out at 30.9%.

As for `CN(C)C1COC2(CCN(S(=O)(=O)c3ccc(F)cc3)CC2)C1` (stereo not given), the INHIBITION is listed as 57.5%. In the case of `CCc1cnc(N)nc1NCc1ccc(OC)cc1OC`, the INHIBITION is listed as 73.8%. The figure for `O=C(NCc1noc(C2CCCO2)n1)c1cn2ccsc2n1` (stereo not given) is 25.9%. Next, `CCN(C(=O)Cc1ccc(NCc2ncc[nH]2)cc1)c1ccccc1`: 22.2%. Next, `Cc1n[nH]c(C)c1Sc1ccccc1NC(=O)N1CCN(C)CC1`: 61.2%; `CC(C)[C@@H]1CN(C(=O)CCn2ccccc2=O)C[C@H]1NS(C)(=O)=O`: 8.53%; `Cc1ccnc(C2(C)CCCN2S(=O)(=O)c2cccnc2)n1` (stereo not given): 21.2%.

Regarding `CCCOc1ccc(C(=O)N2CC[C@@H]3CC[C@H](C2)N3)cc1Cl`, the INHIBITION was -4.4%. As for `CN(Cc1cccnc1)[C@@H]1CN(C(=O)NC2CC2)[C@@H]2CCCO[C@H]12`, the INHIBITION was 32.2%. The figure for `CC(C)n1ncc2c1NC(=O)CC21C(=O)Nc2c(Cl)ccc(Cl)c21` (stereo not given) is 73.6%; for `COCCC(=O)N1CCCC1c1nccnc1Nc1ncccn1` (stereo not given) it is 33.7%; for `CC(C)(C)c1noc(CCC(=O)NCC2CCS(=O)(=O)C2)n1` (stereo not given) it is 26.4%. The figure for `Cc1ccc(CN2CCN(C3CCSCC3)CC2CCO)o1` (stereo not given) is 48%; for `N#Cc1ccc(NC(=O)N2CCCCC2CN2CCCC2=O)cc1` (stereo not given) it is 44.9%. The figure for `COc1ccc(CNC(=O)Cc2csc(C(C)=O)c2)cc1` is 33%; for `CN(Cc1cc(Br)cs1)Cc1nnsc1Cl` it is 46.3%; for `CSc1ccc(C(O)CNS(=O)(=O)C2CC2)cc1` (stereo not given) it is 44.9%.

For `Cc1ccsc1C(=O)N(C)Cc1ccncc1`, the INHIBITION is reported as 3.1%. Regarding `Cc1cc(NCCO)nc(N2CCC(Cc3ccccc3)CC2)c1C#N`, the INHIBITION turned out to be 29.1%. The figure for `Cc1cccc(CN2CCC3(CCCN(Cc4cnn(C)c4)C3)C2=O)n1` (stereo not given) is 0.618%.

As to `O=S(=O)(c1cccnc1)N1CCN(Cc2nc(-c3cccs3)cs2)CC1`, the INHIBITION was found to be 57.1%.

With `Cc1cnc(C(=O)NC(CN2CCCC2=O)c2ccccc2)cn1` (stereo not given), the INHIBITION was -15.543%. Next, `CC(C)[C@@H]1CN(C(=O)C2(c3ccccc3)CC2)C[C@H]1C(=O)O`: 50.1%.

In the case of `Cc1cc(C(=O)N2CCCN(Cc3cnn(C)c3)CC2)no1`, the INHIBITION was 27.335%.

Consider `O=c1nc(CNc2ccccc2)[nH]n1Cc1ccccc1`, for which the INHIBITION is on record as -31.6%. For the compound `CC(C)CN(C)Cc1nc2c(cnn2C)c(=O)[nH]1`, the INHIBITION was -14.935%. For `Cc1cc(N2CCC(N(C)Cc3cccnc3)C2=O)n(C)n1` (stereo not given), the INHIBITION came to 59.3%.

In the case of `Cc1cnn(CCC(=O)N2CCCC(c3ccn[nH]3)C2)c1` (stereo not given), the INHIBITION is on record as -19.4%.

As for `Cc1cc(NC(=O)CN2CCCC2Cn2nc(C)nc2C)n(C)n1` (stereo not given), the INHIBITION is reported as 38.8%. As for `CC(Cn1cccn1)NC(=O)c1cc(C2CC2)nc2c1cnn2C` (stereo not given), the INHIBITION is recorded as -6.18%. As for `O=C1CC(N(C(=O)CCc2cc(F)ccc2F)C2CC2)C(=O)N1` (stereo not given), the INHIBITION is listed as 22.2%. For the compound `CC(=O)Nc1ccc(-c2cn(CCn3c(C)cc(C)nc3=O)nn2)cc1`, the INHIBITION is listed as -31.1%.

As for `Cc1nc2c(c(=O)n1C)CCN(Cc1cc3cc[nH]c3cn1)CC2`, the INHIBITION is 19.8%.

Regarding `CC(C)(C)NC(=O)CNC(=O)Nc1cc(-c2ccccc2)ns1`, the INHIBITION is 26%. The figure for `Cc1nnc(N2CCCC3(CN(c4cccc(F)c4)CCO3)C2)o1` (stereo not given) is 33%; for `CNCC(=O)N1CCC(c2ccnc(Nc3ccc(C)cn3)n2)C1` (stereo not given) it is 56.3%; for `c1ccc(CN2CCc3c(CNc4nccs4)n[nH]c3C2)nc1` it is 34.4%. As to `COc1cc(C)nc(N2CCN(C(C)c3nc(C)no3)CC2)n1` (stereo not given), the INHIBITION is reported as -72.5%. The figure for `CN(Cc1ccco1)Cc1ccccc1CNC(=O)c1cnc[nH]1` is 69.3%; for `COCC(=O)N[C@@H]1CN(Cc2c[nH]nc2-c2cccs2)C[C@H]1O` it is 6.54%. Next, `NCc1ccc(Oc2cccc(Cl)c2Cl)cc1`: 13.2%; `Nc1nc(Cn2ccnc2-c2cc(CN3CCCC3)cs2)cs1`: 42.1%.

For the compound `CCCC(=O)N1CCC2(CC1)CN(Cc1cccc(C)n1)C(=O)CO2`, the INHIBITION was determined as 25.3%.

In the case of `O=c1oc(-c2cccs2)nn1CC(O)c1ccc(F)cc1` (stereo not given), the INHIBITION is given as -23.5%. The figure for `CNc1ncc(CN(C)Cc2cc(O)c3cc(F)ccc3n2)cn1` is 40.9%. Turning to `CS(=O)(=O)N[C@@H]1CCO[C@]2(CCN(CC3CCOCC3)C2)C1`, the INHIBITION is -33.9%. Next, `CC(C)(C)CN[C@@H]1CO[C@H](CNC(=O)C2CCCC2)[C@H]1O`: 51%. For the compound `CCCn1ncc(C(=O)N(C)Cc2cc(C3CC3)[nH]n2)c1C`, the INHIBITION is 40.6%. `O=S(=O)(C1CC1)N1C[C@H]2CCC[C@@]2(COc2ccccn2)C1`: the INHIBITION turned out to be 0.79%. Next, `Cc1cccc(C(=O)N2C[C@@H]3CCN(c4cccnc4)C[C@@H]3C2)c1`: 23.3%; `CNC(=O)N1CCc2nc(C(=O)NCc3cccc(OC)c3)sc2CC1`: 70.7%.

With `O=C(c1ccsc1)N1CCN(CC(O)c2cccc(F)c2)CC1` (stereo not given), the INHIBITION is reported as 40.6%. Consider `O=C(c1cccnc1)N1CCC2(CNS(=O)(=O)c3cnccc3O2)C1` (stereo not given), for which the INHIBITION was 37.5%. Next, `O=C1OCCN1CCN1CCCN(Cc2ccccc2F)CC1`: 15.1%; `CCC(CO)N(Cc1ccsc1)Cc1c(C)nn(C)c1Cl` (stereo not given): 27.7%; `CN1CC2(CCCN(c3cnccn3)C2)OC1=O` (stereo not given): 61%.

Regarding `Cc1ccc(CC(=O)NC2CCN(c3cccc(Cl)c3)C2)cn1` (stereo not given), the INHIBITION stood at 42.7%.

As to `O=C(C1CN(CC2CCOCC2)CC12CCOCC2)N1CCOCC1` (stereo not given), the INHIBITION turned out to be 23.3%. For the compound `CSCC[C@H](NC(C)=O)c1nc(CCc2ccccc2)n[nH]1`, the INHIBITION turned out to be -47.9%. For the compound `O=C(NC[C@H]1OC[C@@H](NC2COC2)[C@@H]1O)C1CCCC1`, the INHIBITION is 29%. Regarding `Cc1nc(CN2CCC3(CCCN(Cc4ccncc4)C3)C2=O)cs1` (stereo not given), the INHIBITION was determined as -36.9%. Next, `O=C(NCc1ccccc1)C1CN(c2ccccn2)CCO1` (stereo not given): 22%; `Cc1ccccc1N1CCCN(CC2(O)CCCNC2)CC1` (stereo not given): 39.9%. Next, `Clc1cccc(C2CCN(c3ncnc4c3CCNC4)C2)c1` (stereo not given): 83%. Next, `CCN(CC1CCOC1)C(=O)c1cc(OC)c2c(c1)OCCO2` (stereo not given): 30.9%.

`Cc1nc(CN2CCO[C@H]3[C@@H](OCc4cccnc4)CC[C@@H]32)cs1`: the INHIBITION came out at 14.6%. Regarding `CCC(CC)C(=O)NCc1cnn(CC)c1`, the INHIBITION is listed as 20.1%. For `CN1CCCC(CCC(=O)N2CCc3[nH]c(-c4ccccc4)nc3C2)C1` (stereo not given), the INHIBITION is listed as 23%.

Consider `O=C(O)[C@@H]1CN(C(=O)CSCC2CC2)C[C@H]1c1ccncc1`, for which the INHIBITION is given as -8.7%. Next, `CN(C)c1cc(C2CCCN(C(=O)Cn3cc(Cl)cn3)C2)ccn1` (stereo not given): 2.71%; `CCN1CCN(C(=O)NCc2ccccc2Cn2cncn2)CC1`: 32.7%. Next, `O=C(c1cccc(NCCOc2ccc(F)cc2)c1)N1CCOCC1`: 10.6%; `O=C(Cc1csc(-c2cccc(Cl)c2)n1)NCc1cccc(C(=O)O)c1`: 34.5%. Turning to `Cc1c(CNS(=O)(=O)c2cccc(COC(C)C)c2)cnn1C`, the INHIBITION stood at 57.5%.
